Data published in PubChem BioAssay AID1159580 (chemical genetic matrix, 2015).
Hit rate of the full screen: of about 5,500 compounds, about 2,000 (36%) were called active. Another 18% or so got no clear call; they are omitted. Cut-off read from the data, not from the text of the source: active = normalized growth mostly below about 0.91 (no sharp cut-off); inconclusive = no clear call, values can overlap the other calls; inactive = mostly above about 0.92. Some of the results follow.

Assay: chemical genetic growth profiling, strain panel (AID 1159580);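 note: tested at 20 µM; growth read once vehicle control cultures reached saturation at 30 °C; 1 = growth at the plate median or of vehicle wells; lower values mean less growth of the strain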
Conditions: growth OD

Measured: normalized growth

O=C(/C=C/C=C/c1ccc2c(c1)OCO2)N1CCCCC1
inactive: S. cerevisiae deletion strains, locus YJR075W, strain HOC1, stronger effect = lower value 0.9 | S. cerevisiae deletion strains, locus YKL009W, strain mrt4, stronger effect = lower value 0.886 | S. cerevisiae deletion strains, locus YKL068W, stronger effect = lower value 0.966 | S. cerevisiae deletion strains, locus YKL085W, strain MDH1 (second series), stronger effect = lower value 0.953 | S. cerevisiae deletion strains, locus YKL085W, strain MDH1, stronger effect = lower value 0.953 | S. cerevisiae deletion strains, locus YKL160W, strain elf1, stronger effect = lower value 0.919 | S. cerevisiae deletion strains, locus YKL190W, strain CNB1, stronger effect = lower value 0.974 | S. cerevisiae deletion strains, locus YKR026C, strain gcn3, stronger effect = lower value 0.992 | S. cerevisiae deletion strains, locus YKR091W, strain srl3, stronger effect = lower value 0.977 | S. cerevisiae deletion strains, locus YLL001W, strain dnm1, stronger effect = lower value 0.935 | S. cerevisiae deletion strains, locus YLL026W, stronger effect = lower value 0.956 | S. cerevisiae deletion strains, locus YLL041C, strain sdh2, stronger effect = lower value 0.964 | S. cerevisiae deletion strains, locus YLR027C, strain aat2, stronger effect = lower value 0.945 | S. cerevisiae deletion strains, locus YLR039C, strain RIC1, stronger effect = lower value 0.72 | S. cerevisiae deletion strains, locus YLR058C, strain SHM2, stronger effect = lower value 0.968 | S. cerevisiae deletion strains, locus YLR102C, strain apc9, stronger effect = lower value 0.94 | S. cerevisiae deletion strains, locus YLR113W, strain HOG1, stronger effect = lower value 0.973 | S. cerevisiae deletion strains, locus YLR258W, strain gsy2, stronger effect = lower value 0.92 | S. cerevisiae deletion strains, locus YLR262C, strain YPT6, stronger effect = lower value 0.785 | S. cerevisiae deletion strains, locus YLR330W, strain CHS5, stronger effect = lower value 0.969 | S. cerevisiae deletion strains, locus YLR357W, strain rsc2, stronger effect = lower value 1.08 | S. cerevisiae deletion strains, locus YLR370C, strain arc18, stronger effect = lower value 0.952 | S. cerevisiae deletion strains, locus YLR371W, strain rom2, stronger effect = lower value 0.959 | S. cerevisiae deletion strains, locus YLR384C, strain iki3, stronger effect = lower value 0.976 | S. cerevisiae deletion strains, locus YML016C, strain PPZ1, stronger effect = lower value 0.961 | S. cerevisiae deletion strains, locus YML032C, strain rad52, stronger effect = lower value 0.914 | S. cerevisiae deletion strains, locus YML120C, strain ndi1, stronger effect = lower value 0.932 | S. cerevisiae deletion strains, locus YML124C, strain tub3, stronger effect = lower value 0.945 | S. cerevisiae deletion strains, locus YMR058W, strain fet3, stronger effect = lower value 0.93 | S. cerevisiae deletion strains, locus YMR078C, strain ctf18, stronger effect = lower value 0.932 | S. cerevisiae deletion strains, locus YMR125W, strain sto1, stronger effect = lower value 0.961 | S. cerevisiae deletion strains, locus YMR129W, stronger effect = lower value 0.959 | S. cerevisiae deletion strains, locus YMR205C, strain PFK2, stronger effect = lower value 0.892 | S. cerevisiae deletion strains, locus YMR223W, strain ubp8, stronger effect = lower value 0.91 | S. cerevisiae deletion strains, locus YMR231W, strain pep5, stronger effect = lower value 0.99 | S. cerevisiae deletion strains, locus YMR263W, strain SAP30, stronger effect = lower value 0.921 | S. cerevisiae deletion strains, locus YMR307W, strain GAS1, stronger effect = lower value 0.621 | S. cerevisiae deletion strains, locus YNL067W, strain RPL9B, stronger effect = lower value 0.907 | S. cerevisiae deletion strains, locus YNL128W, strain TEP1, stronger effect = lower value 0.991 | S. cerevisiae deletion strains, locus YNL153C, strain GIM3, stronger effect = lower value 0.953 | S. cerevisiae deletion strains, locus YNL183C, strain NPR1, stronger effect = lower value 0.95 | S. cerevisiae deletion strains, locus YNL209W, strain ssb2, stronger effect = lower value 0.949 | S. cerevisiae deletion strains, locus YNL233W, strain BNI4, stronger effect = lower value 0.89 | S. cerevisiae deletion strains, locus YNL248C, strain rpa49, stronger effect = lower value 0.94 | S. cerevisiae deletion strains, locus YNL250W, strain rad50, stronger effect = lower value 0.95 | S. cerevisiae deletion strains, locus YNL271C, strain bni1, stronger effect = lower value 0.933 | S. cerevisiae deletion strains, locus YNL298W, strain CLA4, stronger effect = lower value 0.92 | S. cerevisiae deletion strains, locus YNL322C, strain KRE1 (second series), stronger effect = lower value 0.965 | S. cerevisiae deletion strains, locus YNL322C, strain KRE1, stronger effect = lower value 0.981 | S. cerevisiae deletion strains, locus YNR049C, strain mso1, stronger effect = lower value 0.977 | S. cerevisiae deletion strains, locus YNR052C, strain pop2, stronger effect = lower value 0.963 | S. cerevisiae deletion strains, locus YOL006C, strain TOP1, stronger effect = lower value 0.598 | S. cerevisiae deletion strains, locus YOL012C, strain htz1 1.13 | S. cerevisiae deletion strains, locus YOL147C, strain pex11, stronger effect = lower value 0.951 | S. cerevisiae deletion strains, locus YOR001W, strain rrp6, stronger effect = lower value 0.956 | S. cerevisiae deletion strains, locus YOR061W, strain CKA2, stronger effect = lower value 0.979 | S. cerevisiae deletion strains, locus YOR069W, strain VPS5, stronger effect = lower value 0.98 | S. cerevisiae deletion strains, locus YOR070C, strain gyp1, stronger effect = lower value 0.935 | S. cerevisiae deletion strains, locus YOR080W, strain dia2, stronger effect = lower value 0.996 | S. cerevisiae deletion strains, locus YOR083W, strain WHI5, stronger effect = lower value 0.909 | S. cerevisiae deletion strains, locus YOR106W, strain vam3, stronger effect = lower value 0.925 | S. cerevisiae deletion strains, locus YOR136W, strain idh2, stronger effect = lower value 0.964 | S. cerevisiae deletion strains, locus YOR144C, strain elg1, stronger effect = lower value 0.948 | S. cerevisiae deletion strains, locus YOR231W, strain MKK1, stronger effect = lower value 0.982 | S. cerevisiae deletion strains, locus YOR265W, strain rbl2, stronger effect = lower value 0.961 | S. cerevisiae deletion strains, locus YOR290C, strain snf2, stronger effect = lower value 0.929 | S. cerevisiae deletion strains, locus YOR316C, strain cot1, stronger effect = lower value 0.946 | S. cerevisiae deletion strains, locus YPL055C, strain LGE1, stronger effect = lower value 0.827 | S. cerevisiae deletion strains, locus YPL078C, strain atp4, stronger effect = lower value 0.914 | S. cerevisiae deletion strains, locus YPL106C, strain sse1, stronger effect = lower value 0.92 | S. cerevisiae deletion strains, locus YPL240C, strain hsp82, stronger effect = lower value 0.946 | S. cerevisiae deletion strains, locus YPL241C, strain CIN2, stronger effect = lower value 0.969 | S. cerevisiae deletion strains, locus YPL256C, strain CLN2, stronger effect = lower value 0.914 | S. cerevisiae deletion strains, locus YPR119W, strain clb2, stronger effect = lower value 0.936 | S. cerevisiae deletion strains, locus YPR141C, strain kar3, stronger effect = lower value 0.946 | S. cerevisiae deletion strains, locus YPR167C, strain met16, stronger effect = lower value 0.948 | S. cerevisiae deletion strains, strain wtn01, stronger effect = lower value 0.9 | S. cerevisiae strains, strain wild type, stronger effect = lower value 0.948
active: S. cerevisiae deletion strains, locus YKR001C, strain vps1, stronger effect = lower value 0.796 | S. cerevisiae deletion strains, locus YLR221C, strain rsa3, stronger effect = lower value 0.9 | S. cerevisiae deletion strains, locus YLR262C, strain YPT6 (second series), stronger effect = lower value 0.71 | S. cerevisiae deletion strains, locus YLR268W, strain sec22, stronger effect = lower value 0.807 | S. cerevisiae deletion strains, locus YLR320W, strain mms22, stronger effect = lower value 0.808 | S. cerevisiae deletion strains, locus YLR342W, strain FKS1 (second series), stronger effect = lower value 0.781 | S. cerevisiae deletion strains, locus YLR342W, strain FKS1, stronger effect = lower value 0.851 | S. cerevisiae deletion strains, locus YLR418C, strain cdc73, stronger effect = lower value 0.701 | S. cerevisiae deletion strains, locus YNL071W, strain lat1, stronger effect = lower value 0.674 | S. cerevisiae deletion strains, locus YNL307C, strain MCK1, stronger effect = lower value 0.729 | S. cerevisiae deletion strains, locus YOR184W, strain ser1, stronger effect = lower value 0.753 | S. cerevisiae deletion strains, locus YOR270C, strain vph1, stronger effect = lower value 0.633 | S. cerevisiae deletion strains, locus YPL051W, strain arl3, stronger effect = lower value 0.896 | S. cerevisiae deletion strains, locus YPR163C, strain tif3, stronger effect = lower value 0.856
